Measured values as given in PubChem BioAssay (NCI).
About 83,000 compounds went through this panel and 20% of them were active in at least one assay; those are over-represented in the sample as a whole.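 Plates (96-well) were seeded with cells, treated with compound at one concentration, and incubated for 48 hours before percent growth was determined.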 Unmarked numbers belong to inactive results. The source made the active and inactive calls. Rule for the calls: active = growth percent below 10; inactive = the rest.

Each molecule was assayed on MALME-3M melanoma (assay: NCI-60 one-dose screen, 48 h (100 = growth as untreated, 0 = no growth, -100 = all killed)). Conditions: 10 µM unless noted.
For O=C(Nc1cccc(-n2cc(-c3ccncc3)c(-c3ccc(O)c(Cl)c3)n2)c1)Nc1ccc(Cl)c(C(F)(F)F)c1, the growth was -24% (active).
CCOc1ccccc1C(=O)OCC(=O)Nc1cccc(S(=O)(=O)N(C)C)c1 was tested, and the growth was 81.5%.
Cn1c(N)c(N=O)c(=O)[nH]c1=O gave a growth of 104%.
Cc1nn(-c2ccc(Br)cc2)c2nc3c(nc12)C(=O)C(=O)c1ccccc1-3 was tested, and the growth was 91.2%.
For Cc1nn(-c2ccccc2)c2nc(Cl)c(/C=C/C(=O)c3ccccc3)c(-c3ccccc3)c12, the growth was 101%.
With S=C(Nc1ccc(C2=NCCN2)cc1)Nc1ccc(C2=NCCN2)cc1 the growth was 111%.
Work on COc1ccc(C(=O)/C=C/c2c(Cl)nc3c(c(C)nn3-c3ccccc3)c2-c2ccc(Br)cc2)cc1 yielded a growth of 102%.
O=C1c2ccccc2-c2c1nc1ccccc1[n+]2[O-] showed a growth of 90.2%.
In the case of Cc1c(C(N)=O)sc2c1c(=O)n(Cc1ccccc1)c1nnc(S(=O)(=O)CC(=O)Nc3ccc(Cl)cc3)n21, the growth is reported as 30%.
Work on OCCOc1c(Cl)cc(Cl)cc1Cl yielded a growth of 101%.
O=C1Nc2ccc(F)cc2/C1=C/c1nc(-c2ccc(F)cc2)n2ccccc12 was tested, and the growth was 91.3%.
CCOC(=O)C(C(C)=O)c1nc2sc3cc(Cl)ccc3n2c(=N)c1C#N (configuration not stated) gave a growth of 52.5%.
Cc1nn(-c2ccc(Cl)cc2)c2nc3c(nc12)c(=O)oc1ccccc13 was tested, and the growth was 108%.
Cc1nn(-c2ccccc2)c2ncc3c(c12)C(=O)N(Cc1ccccc1)C3=O was tested, and the growth was 72%.
OC(CCC(O)(c1ccccc1)c1ccccc1)(c1ccccc1)c1ccccc1 showed a growth of 100%.
S=C(c1ccccc1)N1CCN(c2cccc(Cl)c2)CC1 showed a growth of 97.4%.
With COc1cc(OC)c2cc(C(=O)O)c(=O)oc2c1 the growth was 113%.
For Cc1c(C(N)=O)sc2ncn(Cc3ccccc3)c(=O)c12, the growth was 120%.
Molecule O=C1CN(CO)C(=O)CN1CO has a growth of 103%.
In the case of O=C(COC(=O)[C@H](C[Se][Se]C[C@H](NC(=O)c1ccc(Br)cc1F)C(=O)OCC(=O)c1ccc(F)cc1)NC(=O)c1ccc(Br)cc1F)c1ccc(F)cc1, the growth is reported as -64.4% (active).
CCOC(=O)C1C(=O)OC2CCCCC21 (configuration not stated) showed a growth of 120%.
Molecule COC(=O)[C@]1(CCSC)N[C@H](c2cn(-c3ccccc3)nc2C)[C@@H]2C(=O)N(c3ccccc3)C(=O)[C@@H]21 has a growth of 105%.
In the case of Cc1c(C(N)=O)sc2c1c(=O)n(Cc1ccccc1)c1nnc(SCC(=O)Nc3ccc(Cl)cc3)n21, the growth is reported as 15.8%.
Molecule O=C1OC(c2ccc(-c3ccccc3)cc2)=C/C1=C/c1cccs1 has a growth of 98.2%.
Oc1ccccc1/C=N\Nc1ccccc1 showed a growth of 95%.
CCCCn1c(Cc2ccc(Cl)cc2)nc2cc(OC)c(OC)cc2c1=O gave a growth of 101%.
Cn1[nH]cc(/C=N/C(N)=O)c1=O was tested, and the growth was 121%.
Cc1[nH]n(C(N)=S)c(=O)c1N=Nc1ccc(F)c(Cl)c1 was tested, and the growth was 110%.
Molecule CCSc1nnc2n(Cc3ccccc3)c(=O)c3c(C)c(C(N)=O)sc3n12 has a growth of 105%.
Molecule NC(=O)SCC(=O)Nc1ccccc1-c1ccccc1 has a growth of 158%.
Cc1nn(-c2ccc(Cl)cc2)c2nc3c(nc12)C(=O)C(=O)c1ccccc1-3 showed a growth of 36.8%.
With O=C(c1ccccc1)c1ccccc1Cl the growth was 102%.
In the case of COc1cc(OC)c2sc(-c3ccc(-n4cncc4-c4ccc(N)cc4)cc3)nc2c1, the growth is reported as 84.4%.
With O=C(CSc1nc2c(n1Nc1ccccc1)-c1ccccc1SC2)Nc1nc(-c2ccc(Cl)cc2)cs1 the growth was 64.2%.
In the case of CN=C(NC)N/N=C(C)\C=N\NC(=NC)NC, the growth is reported as 105%.
For OC(Cc1cccnc1)c1ccccc1 (configuration not stated), the growth was 111%.
For N#Cc1c(N2CCOCC2)nc2sc3cc(Cl)ccc3n2c1=N, the growth was 117%.
